Compounds without any hit were thinned out: in the full panel of roughly 79,000, 15% have a hit. A number with no mark means an inactive call. Activity calls are given as the source filed them. Cut-off read from the data, not from the text of the source: active = growth inhibition above about 70%; inactive = the rest.
Experiments:
[1] = NCI Yeast Anticancer Drug Screen. Data for the rad50 strain (AID 155);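 note: 0% = growth of vehicle-only cultures of the same strain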; settings: S. cerevisiae rad50 strain growth inhibition, stronger effect = higher value
Summary of the method: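 Genetically altered yeast (DNA repair pathway); compound treatment; growth inhibition vs vehicle ctrl.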

[2] = NCI Yeast Anticancer Drug Screen. Data for the mec2-1 strain (AID 157); settings: S. cerevisiae mec2-1 strain, stronger effect = higher value
Summary of the method: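 Each compound was tested on mec2-1 yeast, a strain altered in DNA damage repair or cell cycle control. Growth inhibition is reported relative to vehicle.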

[3] = NCI Yeast Anticancer Drug Screen. Data for the sgs1 mgt1 strain (AID 161);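 note: 0% = growth of cultures given vehicle only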; settings: S. cerevisiae sgs1 mgt1 strain, stronger effect = higher value
Summary of the method: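 Read-out: growth inhibition vs vehicle controls. Cells: mutant yeast strain deficient in DNA damage repair.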

[4] = NCI Yeast Anticancer Drug Screen. Data for the cln2 rad14 strain (AID 165);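 note: 0% = growth equal to vehicle treated cultures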; settings: S. cerevisiae cln2 rad14 strain, stronger effect = higher value
Summary of the method: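 Test compounds were added to cln2 rad14 yeast cultures; inhibition of growth was then determined by comparison with vehicle treatment.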

[5] = NCI Yeast Anticancer Drug Screen. Data for the bub3 strain (AID 167); settings: S. cerevisiae bub3 mutant strain, stronger effect = higher value
Summary of the method: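 Yeast carrying a defined mutation is treated with each compound, and growth is compared with that of vehicle-exposed cells to give inhibition.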

[6] = NCI Yeast Anticancer Drug Screen. Data for the mlh1 rad18 strain (AID 175); settings: S. cerevisiae mlh1 rad18 strain growth inhibition, stronger effect = higher value
Summary of the method: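 Inhibition values reflect reduced growth of mutant yeast versus vehicle-treated controls following compound exposure; the mutations affect DNA damage repair.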

[7] = at 5.0 µM (retest, dose inferred, filed as 0.5)
[8] = at 50.0 µM (retest, dose inferred, filed as 5.0)

Compound	growth inhibition [1, 7]	growth inhibition [1, 8]	growth inhibition ([1]; at 50.0 µM)	growth inhibition [2, 7]	growth inhibition [2, 8]	growth inhibition ([2]; at 50.0 µM)	growth inhibition [3, 7]	growth inhibition [3, 8]	growth inhibition ([3]; at 50.0 µM)	growth inhibition [4, 7]	growth inhibition [4, 8]	growth inhibition ([4]; at 50.0 µM)	growth inhibition [5, 7]	growth inhibition [5, 8]	growth inhibition ([5]; at 50.0 µM)	growth inhibition [6, 7]	growth inhibition [6, 8]	growth inhibition ([6]; at 50.0 µM)
COc1ccc(C=C(C(=O)c2ccccc2)C(=O)c2ccccc2)cc1	12%	95% (active)	91.3% (active)	-7%	96% (active)	92.3% (active)	-6%	94% (active)	91.3% (active)	14%	95% (active)	88.5% (active)	16%	98% (active)	92% (active)	-12%	98% (active)	90.8% (active)
Cc1ccc2ccc3c(CCN(C)C)cc4c(c3c2c1O)OCO4	-1%	22%	90.8% (active)	-4%	57%	67.3%	-1%	75% (active)	91.2% (active)	-1%	64%	95.2% (active)	-2%	86% (active)	92.5% (active)	-5%	53%	94.3% (active)
O=C(O)/C=C\C(=O)Nc1ccc2c(c1)C(=O)c1cc(F)ccc1-2	10%	20%	29%	-1%	-7%	-2.7%	-4%	19%	-5.2%	-6%	6%	68.2%	-2%	2%	-36.6%	8%	17%	4.5%
CSc1nc(C)cc(SCc2ccc(Cl)cc2Cl)n1	-3%	4%	-20.9%	-3%	-7%	-20.6%	-2%	8%	-0.95%	2%	-1%	-36.7%	2%	18%	75% (active)	-2%	21%	-25.4%
Oc1ccc2ccccc2c1I	41%	75% (active)	91.2% (active)	42%	75% (active)	92.7% (active)	97% (active)	99% (active)	93% (active)	79% (active)	99% (active)	92.6% (active)	96% (active)	98% (active)	91.7% (active)	32%	55%	90.8% (active)
NC1=NCN(C2OC(COCc3ccccc3)C(OCc3ccccc3)C2OCc2ccccc2)C(=O)N1 (stereo not given)	5%	57%	66.5%	8%	28%	45.6%	5%	59%	99.4% (active)	-7%	58%	80.2% (active)	-1%	56%	98% (active)	1%	86% (active)	99% (active)
COc1ccccc1NC(=S)N/N=C(/C)c1ccccn1	22%	78% (active)	-30.1%	22%	66%	-8.7%	34%	61%	18.4%	32%	56%	-3.95%	54%	77% (active)	13.5%	13%	64%	-2.3%
CC(=O)Nc1ccc(/C=N\NC(=O)c2ccco2)cc1	-5%	4%	-7.6%	-10%	-7%	-2.6%	-4%	5%	-1.1%	-13%	1%	-3.1%	-8%	-12%	-8.45%	-2%	-12%	0.4%
Cc1cc(NCCCCCCCCNc2cc(C)nc3cc(N(C)C)ccc23)c2ccc(N(C)C)cc2n1	18%	95% (active)	84.9% (active)	18%	97% (active)	90.5% (active)	53%	97% (active)	26.5%	24%	97% (active)	18.4%	57%	97% (active)	32.1%	17%	96% (active)	-17.5%
O=C(/C=C/c1ccccc1Cl)c1ccc(F)cc1	7%	22%	54.2%	-12%	20%	70.4% (active)	-1%	-4%	53.8%	9%	17%	34%	33%	51%	78.8% (active)	8%	47%	29.6%

Reference: PubChem BioAssay (NCI)
